Bioassay records as filed in PubChem.
Most compounds without a hit are left out; they make up all but 27% or so of the library.
CYP2C19 activ: activators of human cytochrome P450 2C19; recombinant CYP2C19, luciferin-H EGE luminescence; stronger effect = higher value; 0 = fully inhibited enzyme, 1 = untreated enzyme; AID 1025; P33261; activation factor at 5 µM; 96,000 tested, under 10 active;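 active = activation factor of at least 2 at 5 µM in the primary screen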;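 note: 0 = wells with 2.5 mM tranylcypromine and 1 = vehicle-only wells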
CYP2C9 inhib: inhibitors of human CYP2C9 | AID 777 | 20% of 96,000 active | P11712 | inhibition, % at 5 µM | CYP2C9 Supersomes, luciferin-H conversion, luminescence;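 active = blocking of liver enzyme CYP2C9 beyond about 50% at 5 µM, limit read from the data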
Target sequence (P11712 whole entry, looked up): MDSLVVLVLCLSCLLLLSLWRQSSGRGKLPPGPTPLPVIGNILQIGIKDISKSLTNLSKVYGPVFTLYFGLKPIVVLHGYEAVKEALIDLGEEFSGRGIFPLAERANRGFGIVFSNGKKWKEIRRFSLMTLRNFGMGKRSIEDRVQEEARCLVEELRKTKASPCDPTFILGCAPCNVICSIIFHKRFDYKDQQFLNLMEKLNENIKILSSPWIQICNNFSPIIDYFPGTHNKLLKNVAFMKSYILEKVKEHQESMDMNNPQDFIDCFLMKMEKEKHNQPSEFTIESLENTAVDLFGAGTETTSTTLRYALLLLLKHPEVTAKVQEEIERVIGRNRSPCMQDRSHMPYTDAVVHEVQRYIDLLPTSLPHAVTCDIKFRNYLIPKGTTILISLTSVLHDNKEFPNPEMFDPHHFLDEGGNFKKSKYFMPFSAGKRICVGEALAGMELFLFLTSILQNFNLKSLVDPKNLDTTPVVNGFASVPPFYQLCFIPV
Cav32 inh: blocks human Cav3.2 T-type calcium channel. O95180. Cav3.2-expressing cells, Fluo-4 calcium fluorescence FDSS; stronger effect = lower value. B-score at 10 µM. 4% of 100,000 active;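 active = single-dose well whose peak fluorescence ratio is a statistical outlier from its plate by either plate-standardised score or position-corrected B-score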
CYP2C9 act: activators of human CYP2C9. activation factor at 5 µM. 1.4% of 96,000 active. recombinant CYP2C9, luciferin-H conversion, luminescence; stronger effect = higher value; factor 1 = untreated enzyme, 0 = blocked. AID 1024;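 active = activation factor of 2 or more for CYP2C9 at a 5 µM dose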;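 note: 0 = sulfaphenazole-blocked wells and 1 = vehicle-only wells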
CYP2C19 inhib: blocks human cytochrome P450 2C19. inhibition, % at 5 µM. 21% of 96,000 active. AID 778. CYP2C19 Supersomes, luciferin-H EGE luminescence, 30 min;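 active = CYP2C19 inhibition above a set limit at 5 µM in the primary screen, cut at about 50% in these data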;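 note: plate controls were negative control wells for no effect and 2.5 mM tranylcypromine positive control for full effect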
Numbers without * were called inactive; x = not tested or not shown.

SMILES	CYP2C19 activ	CYP2C9 inhib	Cav32 inh	CYP2C9 act	CYP2C19 inhib
Cc1ccc(C2C(C=Nc3c(C)n(C)n(-c4ccccc4)c3=O)=C(c3ccccc3)Oc3ccccc32)cc1 (stereo unspecified)	0.8	14	-1.1	0.9	18
O=C(c1cccc(C(=O)N2CCN(c3ccccc3F)CC2)c1)N1CCN(c2ccccc2F)CC1	0.2	67*	-2.4	0.3	82*
Cn1c(CS(=O)Cc2c(Cl)cccc2Cl)nnc1SCc1c(Cl)cccc1Cl (stereo unspecified)	0.4	34	-0.98	0.7	55*
Cc1c(C(=O)NNc2cc(=O)n(C)c(=O)n2C)cccc1[N+](=O)[O-]	x	x	0.57	x	x
CC#CCNCc1ccccc1	1.2	-8	-0.086	1.1	-17
CCN(CC)S(=O)(=O)c1ccc2[nH]cc(C(=O)NCCC3=CCCCC3)c(=O)c2c1	0.2	91*	-1.2	0.1	76*
CCC(C)OC(=O)C1=C(C)NC(=O)NC1c1ccc(F)cc1 (stereo unspecified)	0	39	-0.3	0.6	95*
Cc1onc(-c2c(F)cccc2Cl)c1C(=O)NCC1COc2ccccc2O1 (stereo unspecified)	0.3	59*	-1.6	0.4	70*
O=C(c1cnn2c1NC(c1ccco1)CC2C(F)(F)F)N1CCN(c2cccc(Cl)c2)CC1 (stereo unspecified)	0.2	75*	-4.2*	0.2	81*
COCCn1nnnc1C(CC(C)C)N1CCN(c2ccccc2)CC1 (stereo unspecified)	x	x	-1.2	x	x
CNS(=O)(=O)c1cccc(C(=O)OC2CCCCC2=O)c1 (stereo unspecified)	0.7	-12	0.12	1.1	29
CC(CC(=O)Nc1ccc2c(c1)OCCO2)c1ccccc1 (stereo unspecified)	0.5	42	0.4	0.6	52*
CCS(=O)(=O)N1CCN(c2ccccc2F)CC1	0.5	90*	x	0.1	50*
COc1ccc(OC)c(N(CC(=O)Nc2ccc3c(c2)OCO3)S(=O)(=O)c2ccccc2)c1	0	100*	-2.4	0	98*
O=C(NCc1ccccc1F)c1ccc2c(c1)OCO2	0.3	10	0.66	0.9	73*
CCOC(=O)C1CN(S(=O)(=O)c2ccccc2)CCN1S(=O)(=O)c1ccccc1 (stereo unspecified)	0.1	70*	0.26	0.3	94*
O=c1oc2ccccc2c2c1nc(C(F)(F)F)n2-c1ccccc1	0.9	27	-0.55	0.7	10
CCOC(=O)c1c(N)sn(-c2ccccc2)c1=S	0.8	14	0.091	0.9	17
Cc1ccc(CSc2nc3c(c(=O)[nH]2)C(c2ccncc2)C2=C(CCCC2=O)N3)cc1 (stereo unspecified)	0.1	95*	0.2	0.1	94*
CC(Sc1nnc(-c2cccs2)n1Cc1ccccc1)C(=O)NCc1ccc2c(c1)OCO2 (stereo unspecified)	0.5	85*	-4.4*	0.2	48
N#Cc1c(NC(=O)c2ccccc2)sc2c1CCC2	0.9	5	0.86	0.9	8
NC(=O)NC(CCC(=O)O)C(=O)O (stereo unspecified)	x	x	-0.37	x	x
CCOC(=O)c1c(C)[nH]c(C)c1C(=O)CSc1nnc(-c2ccco2)n1Cc1ccccc1	0	98*	-2	0	99*
O=C(CSc1nn(-c2ccc(Cl)cc2)c(=S)s1)N1CCN(C(=O)c2ccco2)CC1	0.8	35	-1.6	0.6	16
CC(C)CCn1c(N2CCN(Cc3ccccc3)CC2)nc2c1c(=O)[nH]c(=O)n2C	0.2	76*	x	0.2	77*
SMILES	CYP2C19 activ	CYP2C9 inhib	Cav32 inh	CYP2C9 act	CYP2C19 inhib
COC(=O)c1sc(OC)cc1OCc1ccc(C)cc1	0.5	-10	-0.049	1.1	53*
O=C(OC1CSc2nc3ccccc3n2C1)c1ccco1 (stereo unspecified)	0.9	8	0.21	0.9	13
Cc1ccc(C(=O)Nc2nc(=O)n(C(=O)CC(C)C)s2)cc1	0.9	84*	-3.8	0.2	8
COC(=O)c1cc(C#N)c(Oc2ccccc2)nc1C	x	x	-0.57	x	x
CC(=O)c1ccc(Nc2nc(C)nc3c2oc2ccccc23)cc1	1.2	12	x	0.9	-16
N/C(=N\OC(=O)c1cccc(F)c1)c1ccccc1	1	-3	x	1	0
C#CCOCCOCCOCCNc1nc(N2CCN(C(=O)[C@H](Cc3cc4ccccc4[nH]3)n3cc([C@@H](N)CC(C)C)nn3)CC2)nc(N2CCN(C(=O)[C@H](Cc3cc4ccccc4[nH]3)n3cc([C@@H](N)CC(C)C)nn3)CC2)n1	x	x	0.3	x	x
O=C(Cc1cccc2ccccc12)NNC(=O)c1cccs1	0.6	-2	0.89	1	41
CCCCN=c1scc(-c2ccc3c(c2)NC(=O)CO3)n1N=C1CCCC1	1	1	0.32	1	1
COc1ccc(NC(=O)N[C@@H](CCSC)C(=O)O)cc1Cl	0.9	-1	0.17	1	14
Cc1ncc([N+](=O)[O-])n1CCO	x	x	0.3	x	x
CC(O)CNc1nc2ccccc2n1-c1ncnc2sc3c(c12)CCC3 (stereo unspecified)	0.6	44	-6.4*	0.6	38
Cc1nnc(SCC(=O)NC(C)c2ccccc2)[nH]c1=O (stereo unspecified)	1	4	0.05	1	-3
COCCCn1c2nc3ccccc3nc2c2c(=O)n(-c3ccccc3OC)cnc21	0.5	49	0.92	0.5	54*
CC1=C(C(=O)Nc2ccccc2)C(c2sccc2C)n2nnnc2N1 (stereo unspecified)	0.8	2	-1.5	1	21
O=C(NCC1c2ccccc2CCN1C(=O)CN1C(=O)c2ccccc2C1=O)C1CCCCC1 (stereo unspecified)	1.1	72*	1	0.3	-8
CC(C)CCNC(=O)CN(Cc1ccc2c(c1)OCO2)C(=O)Cn1nnc(-c2cccs2)n1	0.5	92*	-3.4	0.1	48
CC1CN(C(=O)Cc2ccc(-c3ccccc3)cc2)CC(C)O1 (stereo unspecified)	0.4	57*	0.92	0.4	58*
Nc1c(C(=O)OCC2CCCO2)c2nc3ccccc3nc2n1C1CCCC1 (stereo unspecified)	0.8	55*	-2.9	0.4	20
CCSc1nnc2n(N)c(=O)c3ccccc3n12	1	-9	0.71	1.1	-4
O=C(NC1(C(F)(F)F)NC(=O)N(Cc2cccnc2)C1=O)c1ccncc1 (stereo unspecified)	0.9	60*	0.42	0.4	10
CC(C)(C)C(=O)CC1(O)C(=O)N(Cc2ccccc2)c2ccccc21 (stereo unspecified)	0.3	54*	0.16	0.5	72*
O=C(O)C1[C@H]2C(=O)N(C3CCCC3)C[C@]23C=C[C@H]1O3 (stereo partly specified)	1	4	0.63	1	3
CC1(C(=O)NCc2cccnc2)CCC(=O)N1Cc1cccs1 (stereo unspecified)	0.5	8	x	0.9	52*
C=CCOC(=O)C1=C(C)Nc2nnnn2C1c1cccs1 (stereo unspecified)	0.6	28	-0.023	0.7	45
CCCCn1c(SCC(=O)Nc2ccc(OC)cc2)nc2ccc(N3CCOCC3)cc2c1=O	0.2	100*	-1.1	0	84*
CC(=O)c1cccc(NC(=O)COc2ccccc2)c1	0.3	57*	0.13	0.4	74*
C#CCSc1nnc(-c2sc(-c3ccccc3)nc2C)n1C	0.1	41	1.1	0.6	87*
COC(=O)c1cc2sccc2n1Cc1nc(-c2ccc(OC)cc2)oc1C	0.7	48	-0.39	0.5	31
